The panel holds about 79,000 compounds, 15% with a hit somewhere; the sample as a whole holds those more often. Active and inactive are the calls of the source. Cut-off read from the data, not from the text of the source: active = growth inhibition above about 70%; inactive = the rest.
Tests used:
[1] = NCI Yeast Anticancer Drug Screen. Data for the rad52 strain (AID 147);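 note: 0% = growth of vehicle-treated control cultures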; settings: S. cerevisiae rad52 mutant growth inhibition, hits give high values
Procedure, shortened: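 Here a repair-compromised yeast strain receives each compound; its growth is then quantified and normalised to vehicle-only controls.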

[2] = NCI Yeast Anticancer Drug Screen. Data for the wt1 strain (AID 149);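 note: 0% = growth of vehicle-treated wt1 cultures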; settings: S. cerevisiae wt1 strain (SPY 50644) growth inhibition, hits give high values
Procedure, shortened: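 Compounds are added to wt1 yeast cultures. Growth is then measured. Inhibition is expressed relative to vehicle-treated controls.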

[3] = NCI Yeast Anticancer Drug Screen. Data for the rad50EPP+ strain (AID 151);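 note: 0% = growth of vehicle-treated control cultures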; settings: S. cerevisiae rad50 mutant strain, hits give high values
Procedure, shortened: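 Read-out is yeast growth inhibition relative to vehicle; cells used were the rad50EPP+ strain.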

[4] = NCI Yeast Anticancer Drug Screen. Data for the mgt1 strain (AID 153); settings: S. cerevisiae mgt1 mutant growth inhibition, hits give high values
Procedure, shortened: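 Measured: inhibition of mgt1 yeast growth by compound, normalized to vehicle-treated cultures.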

[5] = NCI Yeast Anticancer Drug Screen. Data for the rad50 strain (AID 155);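 note: 0% = growth of vehicle-only cultures of the same strain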; settings: S. cerevisiae rad50 strain growth inhibition, hits give high values
Procedure, shortened: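 Inhibition values express reduced yeast growth in compound-treated cultures relative to vehicle-treated controls.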

[6] = NCI Yeast Anticancer Drug Screen. Data for the mec2-1 strain (AID 157); settings: S. cerevisiae mec2-1 strain, hits give high values
Procedure, shortened: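 Using mec2-1 yeast: add compound, measure growth, express inhibition versus vehicle-treated cultures.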

[7] = NCI Yeast Anticancer Drug Screen. Data for the rad14 strain (AID 159);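 note: 0% = growth of vehicle-treated control cultures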; settings: S. cerevisiae rad14 strain growth inhibition, hits give high values
Procedure, shortened: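 A mutant yeast strain defective in DNA damage repair is treated with compound; inhibition of its growth is scored against untreated, vehicle-exposed cultures.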

[8] = NCI Yeast Anticancer Drug Screen. Data for the sgs1 mgt1 strain (AID 161);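 note: 0% = growth of cultures given vehicle only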; settings: S. cerevisiae sgs1 mgt1 strain, hits give high values
Procedure, shortened: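 Yeast cells carrying a defined DNA-repair defect were exposed to test compounds. Growth inhibition was measured relative to vehicle-treated controls.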

[9] = NCI Yeast Anticancer Drug Screen. Data for the CLN2oe strain (AID 163);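 note: 0% = growth of vehicle-only control cultures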; settings: S. cerevisiae CLN2oe strain, hits give high values
Procedure, shortened: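 Whole-cell yeast growth assay. A strain engineered for altered cell-cycle control received compound, and inhibition relative to vehicle-treated cultures was recorded.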

[10] = NCI Yeast Anticancer Drug Screen. Data for the cln2 rad14 strain (AID 165);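 note: 0% = growth equal to vehicle treated cultures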; settings: S. cerevisiae cln2 rad14 strain, hits give high values
Procedure, shortened: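 Yeast strain cln2 rad14, bearing defects in cell cycle control and DNA repair, serves as the test system; values reflect growth inhibition compared with vehicle.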

[11] = NCI Yeast Anticancer Drug Screen. Data for the wt2 strain (AID 169);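 note: 0% = growth of vehicle-treated yeast cultures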; settings: S. cerevisiae wt2 strain growth inhibition, hits give high values
Procedure, shortened: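 Treated yeast vs. vehicle-treated yeast: growth inhibition determined.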

[12] = NCI Yeast Anticancer Drug Screen. Data for the mlh1 strain (AID 171);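 note: 0% = growth of vehicle-treated control cultures of the same strain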; settings: S. cerevisiae mlh1 strain growth inhibition, hits give high values
Procedure, shortened: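 A yeast strain with a defined genetic lesion serves as the test organism. Cultures receive compound or vehicle, and growth is measured.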

[13] = NCI Yeast Anticancer Drug Screen. Data for the sgs1 strain (AID 173);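 note: 0% = growth of vehicle-only control cultures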; settings: S. cerevisiae sgs1 mutant, hits give high values
Procedure, shortened: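 A genetically defined yeast mutant is incubated with the test compound, and its growth is compared to that of the same strain given vehicle.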

[14] = NCI Yeast Anticancer Drug Screen. Data for the mlh1 rad18 strain (AID 175); settings: S. cerevisiae mlh1 rad18 strain growth inhibition, hits give high values
Procedure, shortened: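 Steps: expose repair-defective yeast to compound; measure growth; express inhibition against vehicle-treated controls.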

[15] = NCI Yeast Anticancer Drug Screen. Data for the rad18 strain (AID 177); settings: S. cerevisiae rad18 mutant growth inhibition, hits give high values
Procedure, shortened: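 Measured value is growth inhibition of a yeast strain bearing a DNA repair alteration, referenced to vehicle-treated cells.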

[16] = NCI Yeast Anticancer Drug Screen. Data for the bub3 strain (AID 167); settings: S. cerevisiae bub3 mutant strain, hits give high values
Procedure, shortened: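 Steps: expose the mutant yeast strain to compound; grow alongside vehicle-treated cultures; measure growth; express inhibition against the vehicle cultures.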

[17] = at 5.0 µM (retest, dose inferred, filed as 0.5)
[18] = at 50.0 µM (retest, dose inferred, filed as 5.0)

Measured: growth inhibition

Nc1ccc(Cl)cc1C(=O)c1ccccc1
active: [1]; at 100.0 µM 97% | [2]; at 100.0 µM 98% | [3]; at 100.0 µM 90% | [4]; at 100.0 µM 97% | [5]; [18] 82% | [5]; at 50.0 µM 91% | [5]; at 100.0 µM 97% | [6]; [18] 86% | [6]; at 50.0 µM 72.2% | [6]; at 100.0 µM 97% | [7]; at 100.0 µM 97% | [8]; [18] 98% | [8]; at 50.0 µM 90.7% | [9]; at 100.0 µM 97% | [10]; [18] 96% | [10]; at 50.0 µM 71.4% | [11]; at 100.0 µM 97% | [12]; at 100.0 µM 97% | [13]; at 100.0 µM 98% | [14]; [18] 81% | [14]; at 50.0 µM 88.4% | [15]; at 100.0 µM 97%
inactive: [1]; at 1.2 µM -15% | [1]; at 3.7 µM -16% | [1]; at 11.0 µM -15% | [1]; at 33.0 µM 46% | [2]; at 1.2 µM -20% | [2]; at 3.7 µM -10% | [2]; at 11.0 µM -10% | [2]; at 33.0 µM 39% | [3]; at 1.2 µM -7% | [3]; at 3.7 µM -2% | [3]; at 11.0 µM 4% | [3]; at 33.0 µM 44% | [4]; at 1.2 µM -28% | [4]; at 3.7 µM -42% | [4]; at 11.0 µM -43% | [4]; at 33.0 µM 3% | [5]; at 1.2 µM -17% | [5]; at 3.7 µM -19% | [5]; [17] 48% | [5]; at 11.0 µM -4% | [5]; at 33.0 µM 57% | [6]; at 1.2 µM -38% | [6]; at 3.7 µM -33% | [6]; [17] 54% | [6]; at 11.0 µM -18% | [6]; at 33.0 µM 0% | [7]; at 1.2 µM -25% | [7]; at 3.7 µM -23% | [7]; at 11.0 µM -15% | [7]; at 33.0 µM 46% | [8]; [17] -19% | [9]; at 1.2 µM 5% | [9]; at 3.7 µM -5% | [9]; at 11.0 µM 5% | [9]; at 33.0 µM 20% | [10]; [17] 57% | [11]; at 1.2 µM -2% | [11]; at 3.7 µM -5% | [11]; at 11.0 µM -6% | [11]; at 33.0 µM 21% | [12]; at 1.2 µM -23% | [12]; at 3.7 µM -33% | [12]; at 11.0 µM -31% | [12]; at 33.0 µM 22% | [13]; at 1.2 µM -7% | [13]; at 3.7 µM 1% | [13]; at 11.0 µM 7% | [13]; at 33.0 µM 63% | [14]; [17] 39% | [15]; at 1.2 µM -12% | [15]; at 3.7 µM -12% | [15]; at 11.0 µM -2% | [15]; at 33.0 µM 69%

COC(=O)C1=C(C(=O)OC)SC2(S1)C(C(=O)OC)=C(C(=O)OC)Sc1c2ssc1=O
inactive: [1]; at 1.2 µM 55% | [2]; at 1.2 µM 27% | [2]; at 3.7 µM 26% | [2]; at 11.0 µM 66% | [3]; at 1.2 µM 9% | [3]; at 3.7 µM 8% | [3]; at 11.0 µM 30% | [3]; at 33.0 µM 56% | [3]; at 100.0 µM 54% | [4]; at 1.2 µM 44% | [4]; at 3.7 µM 51% | [5]; at 1.2 µM 46% | [5]; [17] 13% | [6]; at 1.2 µM 16% | [6]; at 3.7 µM 17% | [6]; [17] 17% | [7]; at 1.2 µM 27% | [7]; at 3.7 µM 30% | [8]; [17] 26% | [9]; at 1.2 µM 14% | [9]; at 3.7 µM 26% | [16]; at 1.2 µM 23% | [16]; at 3.7 µM 32% | [16]; [17] 55% | [11]; at 1.2 µM 21% | [11]; at 3.7 µM 54% | [12]; at 1.2 µM 44% | [12]; at 3.7 µM 51% | [13]; at 1.2 µM 43% | [13]; at 3.7 µM 58% | [14]; [17] 26% | [15]; at 1.2 µM 30% | [15]; at 3.7 µM 55%
active: [1]; at 3.7 µM 72% | [1]; at 11.0 µM 93% | [1]; at 33.0 µM 98% | [1]; at 100.0 µM 89% | [2]; at 33.0 µM 99% | [2]; at 100.0 µM 94% | [4]; at 11.0 µM 88% | [4]; at 33.0 µM 99% | [4]; at 100.0 µM 92% | [5]; at 3.7 µM 73% | [5]; at 11.0 µM 93% | [5]; at 33.0 µM 98% | [5]; [18] 95% | [5]; at 50.0 µM 82.2% | [5]; at 100.0 µM 91% | [6]; at 11.0 µM 85% | [6]; at 33.0 µM 98% | [6]; [18] 95% | [6]; at 50.0 µM 86.2% | [6]; at 100.0 µM 88% | [7]; at 11.0 µM 80% | [7]; at 33.0 µM 99% | [7]; at 100.0 µM 92% | [8]; [18] 95% | [8]; at 50.0 µM 84.1% | [9]; at 11.0 µM 91% | [9]; at 33.0 µM 98% | [9]; at 100.0 µM 91% | [10]; [17] 70% | [10]; [18] 95% | [10]; at 50.0 µM 86.2% | [16]; at 11.0 µM 88% | [16]; at 33.0 µM 98% | [16]; [18] 94% | [16]; at 50.0 µM 78.8% | [16]; at 100.0 µM 91% | [11]; at 11.0 µM 99% | [11]; at 33.0 µM 96% | [11]; at 100.0 µM 89% | [12]; at 11.0 µM 88% | [12]; at 33.0 µM 99% | [12]; at 100.0 µM 92% | [13]; at 11.0 µM 87% | [13]; at 33.0 µM 99% | [13]; at 100.0 µM 93% | [14]; [18] 96% | [14]; at 50.0 µM 86.8% | [15]; at 11.0 µM 91% | [15]; at 33.0 µM 95% | [15]; at 100.0 µM 90%

Source: PubChem BioAssay (NCI)
